PubChem BioAssay (NCI)
“And” between values parts separate entries of the source, which are not always exact repeats. Equal values may be shown once. The panel holds about 83,000 compounds, 20% with a hit somewhere; the sample as a whole holds those more often.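 Each cell line was grown in a 96-well plate and treated with one concentration of compound for 48 hours. Values below 10 were considered active.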 The source made the active and inactive calls.

Test system: MDA-MB-468 breast
Assay: NCI-60 one-dose screen, 48 h (100 = growth as untreated, 0 = no growth, -100 = all killed)
Settings: 10 µM unless noted

SMILES | growth
CC(=O)Oc1ccc(O)cc1 | 95.5% (inactive)
Cc1ccc(Oc2nc3ccccc3cc2-c2nnc(Cn3c(COc4ccccc4)nc4ccccc43)o2)cc1 | 92.1% (inactive)
N#C/C(=C/c1ccc([N+](=O)[O-])cc1)n1nnc2cc(F)c(F)cc21 | 19.8% (inactive)
COc1ccccc1-c1ccc2c(N)c(C(=O)c3ccc4c(c3)OCO4)sc2n1 | 55.1% (inactive)
c1coc2occoc=2o1 | 98.6% (inactive)
COC(=O)CCOc1ccccc1 | 80% (inactive)
Nc1nc(C(=O)N/N=C/c2ccc(N3CCOCC3)cc2)nn1-c1ccc(S(N)(=O)=O)cc1 | 105% (inactive)
COc1ccc2[nH]c(C(=O)N3CCN(C(=O)OCc4ccc5c(Br)cc(Br)c(O)c5n4)CC3)cc2c1 | -80.5% (active)
COC(=O)[C@@H](Cc1c[nH]c2ccccc12)NC(=O)/C=C/c1ccccc1 | 19.6% (inactive)
Cn1cc(-c2nc(N)nnc2-c2c[nH]c3ccccc23)c2cc(Br)ccc21 | 33% (inactive)
COC(=O)c1nc(N)nc(C(=O)OC)c1C(=O)c1ccc(OC)cc1 | 98.1% (inactive) and 47.2% (inactive)
c1ccc(CCSc2ncnc3nc[nH]c23)cc1 | 49% (inactive)
Cc1ncn(-c2ccc(/C=N/Nc3ccnc4cc(Cl)ccc34)cc2)c1C | -21.4% (active)
COc1ccc(/C=c2\sc3n(c2=O)NC2C(N=3)N(C)C(=O)N2C)cc1 (stereo unspecified) | 99% (inactive)
C=C1CCC2C(C)(CO)C(O)CCC2(C)C1CC(NCc1ccccc1)C1=CCOC1=O (stereo unspecified) | 98.9% (inactive)
Cn1cc(-c2csc(-c3cn(CCCN4CCOCC4)c4ccc(F)cc34)n2)c2cccnc21 | 49.3% (inactive)
COc1ccc(C2CC(c3ccccc3)=NN2C(=O)c2cc(OC)c(OC)c(OC)c2)cc1O (stereo unspecified) | 41.3% (inactive)
COc1ccc(-c2nc(-c3nc4ccc(OC)cc4[nH]3)c3ccccn23)cc1 | 72.2% (inactive)
COc1ccccc1CNCCCN1C(=O)c2ccc3c4c(ccc(c24)C1=O)C(=O)N(CCCNCCCCN)C3=O | -55.7% (active)
CNc1ccc(Nc2ccc(S(=O)(=O)O)cc2)c2c1C(=O)c1ccccc1C2=O | 98.6% (inactive)
CC(C)=CC[C@@H]1CC2(CC=C(C)C)C(=O)C(OC3(C(=O)c4ccccc4)C(=O)C4(CC=C(C)C)C[C@@H](CC=C(C)C)C(C)(C)C(CC=C(C)C)(C4=O)C3=O)(C(=O)c3ccccc3)C(=O)C(CC=C(C)C)(C2=O)C1(C)C (stereo partly specified) | -6.87% (active)
CS(=O)(=O)c1ccc(NC(=O)c2ccccc2)nc1 | 105% (inactive)
NCCOc1ncccc1/C=C1\c2ccccc2-c2ccc(C(F)F)cc21 | 85.5% (inactive)
O=C(N/N=C\c1ccc(Cl)cc1)C(=O)N/N=C\c1ccc(Cl)cc1 | 124% (inactive)
O=C(Nc1ncc(Cc2ccccc2)s1)c1sc2ccccc2c1Cl | 7.07% (active)
CCN1CCN(Cc2cn(CC(=O)Nc3ccc4c(ccn4Cc4ccccc4)c3)nn2)CC1 | 97.2% (inactive)
